Results on one sequence are retold here after publication PMC7862700, “An all-to-all approach to the identification of sequence-specific readers for epigenetic DNA modifications on cytosine”.

Assay in all cases: DAPPL (digital affinity profiling via proximity ligation, sequencing); 10 mM Tris-HCl pH 7.5, 50 mM NaCl, 1 mM DTT, 4% glycerol, room temperature, 30 min; GST-TFs on glutathione beads, 16-mer random dsDNA library, 0.1% formaldehyde crosslink after washing; high values mean tight binding
The target in one test is T1, FEV (Homo sapiens, UniProt Q99581 1-238).
T1 sequence: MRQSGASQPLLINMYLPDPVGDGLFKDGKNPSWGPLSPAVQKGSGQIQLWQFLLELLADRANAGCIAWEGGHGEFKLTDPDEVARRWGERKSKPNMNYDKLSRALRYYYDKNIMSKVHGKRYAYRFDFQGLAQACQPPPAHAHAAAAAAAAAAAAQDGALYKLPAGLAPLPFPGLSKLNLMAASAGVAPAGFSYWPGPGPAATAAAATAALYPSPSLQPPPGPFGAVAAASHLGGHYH
Particulars: protein: recombinant; tags: N-terminal GST; dsDNA, one strand shown. The method in brief:
(§1)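 Yeast served to express human transcription factors as GST fusions, which were then captured on glutathione beads and labelled with DNA barcodes. Pooled with a tag-only sample, they were incubated with 200 nmole of a 16-mer random double-stranded DNA library for 30 min at room temperature in Tris/NaCl/DTT/glycerol buffer, washed, crosslinked with 0.1% formaldehyde, ligated by proximity, amplified by PCR and sequenced. Dividing each hexamer's read frequency for a factor by its frequency for the tag-only sample gives the binding signal.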

A further test deals with ETV5 (Homo sapiens, UniProt P41161 1-510). Particulars: protein: recombinant; tags: N-terminal GST; dsDNA, one strand shown. The method in brief: as §1
The target of a further test is HSF1 (Homo sapiens, UniProt Q00613 1-529). To be noted: protein: recombinant; tags: N-terminal GST; chain copies: 3; dsDNA, one strand shown. Summed up: as §1
The next test concerns the target T2, SPIC (Homo sapiens, UniProt Q8N5J4 1-248).
T2 sequence: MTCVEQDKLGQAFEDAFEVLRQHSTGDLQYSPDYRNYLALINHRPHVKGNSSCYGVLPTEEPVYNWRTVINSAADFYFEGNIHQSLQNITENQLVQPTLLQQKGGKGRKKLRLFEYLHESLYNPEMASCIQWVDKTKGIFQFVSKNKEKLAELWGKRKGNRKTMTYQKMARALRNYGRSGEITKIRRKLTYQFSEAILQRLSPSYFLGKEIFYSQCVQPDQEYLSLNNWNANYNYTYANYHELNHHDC
To be noted: protein: recombinant; tags: N-terminal GST; dsDNA, one strand shown. Summed up:
as §1

A further test addresses ELF4 (Homo sapiens, UniProt Q99607 1-663). Particulars: protein: recombinant; tags: N-terminal GST; dsDNA, one strand shown. The method in brief:
as §1

Another test deals with T3, ELK4 (Homo sapiens, UniProt P28324-2 1-405).
T3 sequence: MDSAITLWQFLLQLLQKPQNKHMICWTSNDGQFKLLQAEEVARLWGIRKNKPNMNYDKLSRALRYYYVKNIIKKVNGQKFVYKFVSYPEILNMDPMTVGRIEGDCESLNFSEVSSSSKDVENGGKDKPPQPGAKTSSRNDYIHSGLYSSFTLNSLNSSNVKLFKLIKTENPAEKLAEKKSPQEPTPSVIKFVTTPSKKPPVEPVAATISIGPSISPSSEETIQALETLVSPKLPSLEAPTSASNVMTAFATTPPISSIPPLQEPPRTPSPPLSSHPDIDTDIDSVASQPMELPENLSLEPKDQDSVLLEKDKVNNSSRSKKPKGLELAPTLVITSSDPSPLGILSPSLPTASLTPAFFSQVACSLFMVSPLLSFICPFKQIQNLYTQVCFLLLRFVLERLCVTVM
To be noted: protein: recombinant; tags: N-terminal GST; dsDNA, one strand shown. The method in brief: as §1

The target in the next test is T4, ETV2 (Homo sapiens, UniProt O00321 1-342).
T4 sequence: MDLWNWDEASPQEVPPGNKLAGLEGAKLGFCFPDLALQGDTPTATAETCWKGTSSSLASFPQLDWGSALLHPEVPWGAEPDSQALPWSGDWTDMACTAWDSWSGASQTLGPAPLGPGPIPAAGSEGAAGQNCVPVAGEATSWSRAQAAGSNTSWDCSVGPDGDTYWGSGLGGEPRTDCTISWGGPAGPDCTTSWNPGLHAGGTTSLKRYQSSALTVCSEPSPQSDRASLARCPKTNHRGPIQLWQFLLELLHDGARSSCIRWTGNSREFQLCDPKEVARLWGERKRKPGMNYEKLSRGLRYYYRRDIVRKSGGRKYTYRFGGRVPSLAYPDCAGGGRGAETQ
Particulars: protein: recombinant; tags: N-terminal GST; dsDNA, one strand shown. The method in brief: as §1

Another test has as its target T5, ELF3 (Homo sapiens, UniProt P78545 1-371).
T5 sequence: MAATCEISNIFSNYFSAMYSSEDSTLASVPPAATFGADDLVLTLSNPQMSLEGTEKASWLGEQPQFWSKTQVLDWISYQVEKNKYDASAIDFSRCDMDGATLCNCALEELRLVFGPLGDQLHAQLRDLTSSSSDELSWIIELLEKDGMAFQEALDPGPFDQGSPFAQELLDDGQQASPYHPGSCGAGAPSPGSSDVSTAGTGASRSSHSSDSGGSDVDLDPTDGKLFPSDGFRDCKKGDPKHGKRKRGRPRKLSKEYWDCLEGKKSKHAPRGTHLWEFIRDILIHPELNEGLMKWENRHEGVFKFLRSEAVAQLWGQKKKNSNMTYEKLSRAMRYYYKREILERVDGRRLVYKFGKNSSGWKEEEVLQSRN
To be noted: protein: recombinant; tags: N-terminal GST; dsDNA, one strand shown. Summed up:
as §1

The target in a further test is CRX (Homo sapiens, UniProt O43186 1-299). To be noted: protein: recombinant; tags: N-terminal GST; dsDNA, one strand shown. The method in brief: as §1
The target in another test is ETV1 (Homo sapiens, UniProt P50549 1-477). To be noted: protein: recombinant; tags: N-terminal GST; dsDNA, one strand shown. The method in brief:
as §1

Another test deals with T6, ERF (Homo sapiens, UniProt P50548 1-548).
T6 sequence: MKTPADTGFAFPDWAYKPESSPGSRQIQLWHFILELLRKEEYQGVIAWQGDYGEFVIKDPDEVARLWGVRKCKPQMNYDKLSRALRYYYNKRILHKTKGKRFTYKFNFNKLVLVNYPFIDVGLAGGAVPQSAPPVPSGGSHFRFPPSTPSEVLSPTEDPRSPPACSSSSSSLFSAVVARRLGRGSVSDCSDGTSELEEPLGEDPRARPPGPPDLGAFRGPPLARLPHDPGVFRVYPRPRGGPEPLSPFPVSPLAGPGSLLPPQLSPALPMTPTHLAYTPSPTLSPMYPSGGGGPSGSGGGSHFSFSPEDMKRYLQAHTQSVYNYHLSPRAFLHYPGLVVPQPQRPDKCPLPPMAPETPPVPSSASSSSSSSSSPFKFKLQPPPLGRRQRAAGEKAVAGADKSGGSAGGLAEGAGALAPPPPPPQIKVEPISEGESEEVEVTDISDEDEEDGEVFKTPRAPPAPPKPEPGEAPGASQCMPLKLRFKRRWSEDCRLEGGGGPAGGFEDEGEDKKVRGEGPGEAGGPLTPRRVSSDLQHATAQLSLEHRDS
To be noted: protein: recombinant; tags: N-terminal GST; dsDNA, one strand shown. Summed up: as §1

The target of another test is T7, ETV3L (Homo sapiens, UniProt Q6ZN32 1-361).
T7 sequence: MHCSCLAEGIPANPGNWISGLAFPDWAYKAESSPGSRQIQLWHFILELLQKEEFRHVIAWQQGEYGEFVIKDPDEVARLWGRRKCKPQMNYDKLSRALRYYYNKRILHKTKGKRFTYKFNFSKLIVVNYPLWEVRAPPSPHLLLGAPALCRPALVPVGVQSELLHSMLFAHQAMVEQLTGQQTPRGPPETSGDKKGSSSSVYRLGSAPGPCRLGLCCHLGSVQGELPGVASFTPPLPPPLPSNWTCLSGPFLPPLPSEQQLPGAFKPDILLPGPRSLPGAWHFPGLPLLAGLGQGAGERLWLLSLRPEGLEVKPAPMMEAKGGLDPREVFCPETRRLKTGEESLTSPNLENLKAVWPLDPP
To be noted: protein: recombinant; tags: N-terminal GST; dsDNA, one strand shown. Summed up:
as §1

The target of another test is T8, ETS2 (Homo sapiens, UniProt P15036 1-469).
T8 sequence: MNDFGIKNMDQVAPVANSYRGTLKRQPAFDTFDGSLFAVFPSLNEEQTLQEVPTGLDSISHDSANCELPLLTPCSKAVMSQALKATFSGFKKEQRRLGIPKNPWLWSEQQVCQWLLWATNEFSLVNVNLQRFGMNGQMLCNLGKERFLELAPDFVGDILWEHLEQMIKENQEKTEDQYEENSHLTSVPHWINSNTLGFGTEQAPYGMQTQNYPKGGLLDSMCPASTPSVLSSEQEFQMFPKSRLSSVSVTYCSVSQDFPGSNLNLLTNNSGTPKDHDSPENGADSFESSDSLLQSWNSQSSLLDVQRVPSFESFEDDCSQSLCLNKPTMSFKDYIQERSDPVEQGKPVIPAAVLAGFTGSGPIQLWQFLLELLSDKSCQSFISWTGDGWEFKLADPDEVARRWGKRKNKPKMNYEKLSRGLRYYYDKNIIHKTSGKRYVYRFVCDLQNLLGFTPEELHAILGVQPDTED
To be noted: protein: recombinant; tags: N-terminal GST; dsDNA, one strand shown. The method in brief: as §1

The target in the next test is T9, SPDEF (Homo sapiens, UniProt O95238 1-335).
T9 sequence: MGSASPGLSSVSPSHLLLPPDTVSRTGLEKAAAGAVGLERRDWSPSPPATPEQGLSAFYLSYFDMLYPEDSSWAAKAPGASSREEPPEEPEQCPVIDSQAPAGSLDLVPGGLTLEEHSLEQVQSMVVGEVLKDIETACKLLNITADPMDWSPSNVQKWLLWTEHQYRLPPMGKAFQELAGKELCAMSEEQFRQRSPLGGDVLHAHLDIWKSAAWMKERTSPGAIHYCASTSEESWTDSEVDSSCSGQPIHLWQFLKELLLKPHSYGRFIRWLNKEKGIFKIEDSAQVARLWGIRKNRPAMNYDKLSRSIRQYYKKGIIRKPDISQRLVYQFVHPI
Particulars: protein: recombinant; tags: N-terminal GST; dsDNA, one strand shown. Summed up:
as §1

For the next test, the target named is T10, ETV7 (Homo sapiens, UniProt Q9Y603 1-341).
T10 sequence: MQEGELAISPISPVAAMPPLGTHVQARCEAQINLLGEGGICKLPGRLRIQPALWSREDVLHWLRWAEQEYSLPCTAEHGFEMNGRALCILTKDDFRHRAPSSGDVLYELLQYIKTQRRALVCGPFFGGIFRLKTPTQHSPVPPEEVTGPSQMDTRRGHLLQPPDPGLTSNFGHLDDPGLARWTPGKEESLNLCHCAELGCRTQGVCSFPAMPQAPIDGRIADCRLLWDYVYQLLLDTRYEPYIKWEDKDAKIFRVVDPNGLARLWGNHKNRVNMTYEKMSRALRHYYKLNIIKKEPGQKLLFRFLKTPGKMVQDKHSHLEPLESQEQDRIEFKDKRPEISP
Particulars: protein: recombinant; tags: N-terminal GST; dsDNA, one strand shown. The method in brief:
as §1

In the next test the target is T11, ELF5 (Homo sapiens, UniProt Q9UKW6-2 1-255).
T11 sequence: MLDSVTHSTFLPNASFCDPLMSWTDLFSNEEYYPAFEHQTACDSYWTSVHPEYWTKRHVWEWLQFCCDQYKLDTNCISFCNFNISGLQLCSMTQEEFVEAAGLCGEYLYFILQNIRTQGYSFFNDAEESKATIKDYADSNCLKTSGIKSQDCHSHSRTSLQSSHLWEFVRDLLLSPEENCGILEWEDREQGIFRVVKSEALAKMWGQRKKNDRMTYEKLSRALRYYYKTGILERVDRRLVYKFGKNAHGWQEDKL
To be noted: protein: recombinant; tags: N-terminal GST; dsDNA, one strand shown. The method in brief:
as §1

A further test has as its target T12, ETV3 (Homo sapiens, UniProt P41162-2 1-143).
T12 sequence: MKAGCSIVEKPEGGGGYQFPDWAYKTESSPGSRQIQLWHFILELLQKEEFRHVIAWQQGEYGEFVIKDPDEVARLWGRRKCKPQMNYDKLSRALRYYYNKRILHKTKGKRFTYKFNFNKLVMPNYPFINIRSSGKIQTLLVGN
To be noted: protein: recombinant; tags: N-terminal GST; dsDNA, one strand shown. Summed up: as §1

For a further test, the target named is ETV6 (Homo sapiens, UniProt P41212 1-452). To be noted: protein: recombinant; tags: N-terminal GST; dsDNA, one strand shown. Summed up:
as §1

ELF4, sequence (Q99607 whole entry): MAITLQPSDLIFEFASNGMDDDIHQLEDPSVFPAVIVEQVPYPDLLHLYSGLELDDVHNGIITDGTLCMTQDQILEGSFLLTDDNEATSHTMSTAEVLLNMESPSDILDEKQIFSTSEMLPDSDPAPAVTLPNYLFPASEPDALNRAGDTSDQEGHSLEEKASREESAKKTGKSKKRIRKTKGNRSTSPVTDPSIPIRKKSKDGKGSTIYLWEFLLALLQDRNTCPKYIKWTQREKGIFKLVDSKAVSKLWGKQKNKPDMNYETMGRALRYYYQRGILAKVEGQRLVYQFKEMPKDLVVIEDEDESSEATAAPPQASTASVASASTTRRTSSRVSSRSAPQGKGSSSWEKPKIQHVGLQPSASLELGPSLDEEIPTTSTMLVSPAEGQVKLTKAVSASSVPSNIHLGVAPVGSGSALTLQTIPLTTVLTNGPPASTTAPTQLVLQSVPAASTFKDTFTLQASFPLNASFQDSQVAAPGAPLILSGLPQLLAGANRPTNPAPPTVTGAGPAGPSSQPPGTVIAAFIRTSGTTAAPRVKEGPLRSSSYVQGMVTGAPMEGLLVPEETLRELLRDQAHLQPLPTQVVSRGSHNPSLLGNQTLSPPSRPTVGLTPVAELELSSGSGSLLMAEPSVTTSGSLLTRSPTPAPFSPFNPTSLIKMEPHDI
ETV1, sequence (P50549 whole entry): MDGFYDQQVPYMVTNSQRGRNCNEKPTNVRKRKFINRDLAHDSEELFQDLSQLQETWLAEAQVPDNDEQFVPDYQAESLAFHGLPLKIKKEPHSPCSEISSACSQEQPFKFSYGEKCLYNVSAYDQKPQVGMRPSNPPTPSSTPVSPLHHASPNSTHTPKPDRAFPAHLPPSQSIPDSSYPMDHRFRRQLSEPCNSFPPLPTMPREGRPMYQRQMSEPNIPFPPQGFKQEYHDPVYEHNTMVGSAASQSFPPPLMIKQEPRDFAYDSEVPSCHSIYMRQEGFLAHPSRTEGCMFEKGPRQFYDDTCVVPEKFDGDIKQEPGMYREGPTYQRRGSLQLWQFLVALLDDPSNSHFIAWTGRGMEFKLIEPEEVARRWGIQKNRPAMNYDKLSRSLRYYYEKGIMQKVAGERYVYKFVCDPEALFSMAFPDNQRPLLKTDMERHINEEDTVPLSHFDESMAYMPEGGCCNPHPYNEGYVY
CRX, sequence (O43186 whole entry): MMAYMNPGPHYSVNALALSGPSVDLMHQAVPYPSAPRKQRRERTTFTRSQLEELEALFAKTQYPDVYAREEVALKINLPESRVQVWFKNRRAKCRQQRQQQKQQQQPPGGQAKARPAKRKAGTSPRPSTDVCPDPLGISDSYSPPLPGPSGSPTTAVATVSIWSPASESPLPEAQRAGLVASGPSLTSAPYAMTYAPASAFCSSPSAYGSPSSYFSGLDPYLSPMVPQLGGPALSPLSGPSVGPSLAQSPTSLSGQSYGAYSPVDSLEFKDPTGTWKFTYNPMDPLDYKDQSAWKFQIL
ETV6, sequence (P41212 whole entry): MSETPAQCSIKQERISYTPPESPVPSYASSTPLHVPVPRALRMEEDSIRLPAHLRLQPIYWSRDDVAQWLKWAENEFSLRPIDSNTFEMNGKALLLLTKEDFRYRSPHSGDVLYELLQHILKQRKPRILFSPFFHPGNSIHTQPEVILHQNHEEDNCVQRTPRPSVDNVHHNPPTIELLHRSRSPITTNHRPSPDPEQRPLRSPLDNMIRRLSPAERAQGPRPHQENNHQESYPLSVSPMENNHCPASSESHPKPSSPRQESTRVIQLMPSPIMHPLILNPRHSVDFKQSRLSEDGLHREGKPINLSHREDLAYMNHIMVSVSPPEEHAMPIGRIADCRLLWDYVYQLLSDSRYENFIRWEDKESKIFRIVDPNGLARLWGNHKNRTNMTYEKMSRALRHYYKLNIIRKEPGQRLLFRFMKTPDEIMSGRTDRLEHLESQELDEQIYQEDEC
HSF1, sequence (Q00613 whole entry): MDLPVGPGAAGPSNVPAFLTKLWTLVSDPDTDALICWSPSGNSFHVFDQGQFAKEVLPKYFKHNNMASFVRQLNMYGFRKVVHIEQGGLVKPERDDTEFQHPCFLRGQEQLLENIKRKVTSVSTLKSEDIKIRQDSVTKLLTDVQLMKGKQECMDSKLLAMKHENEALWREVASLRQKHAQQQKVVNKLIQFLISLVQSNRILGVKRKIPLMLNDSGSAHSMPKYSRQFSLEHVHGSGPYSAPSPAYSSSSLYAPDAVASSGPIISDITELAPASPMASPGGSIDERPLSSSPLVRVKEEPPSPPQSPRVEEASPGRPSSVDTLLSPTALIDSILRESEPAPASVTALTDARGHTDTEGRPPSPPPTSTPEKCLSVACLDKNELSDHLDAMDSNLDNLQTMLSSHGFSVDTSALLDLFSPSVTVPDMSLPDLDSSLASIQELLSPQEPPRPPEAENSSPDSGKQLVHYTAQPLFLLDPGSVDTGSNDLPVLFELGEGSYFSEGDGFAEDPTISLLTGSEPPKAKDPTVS
ETV5, sequence (P41161 whole entry): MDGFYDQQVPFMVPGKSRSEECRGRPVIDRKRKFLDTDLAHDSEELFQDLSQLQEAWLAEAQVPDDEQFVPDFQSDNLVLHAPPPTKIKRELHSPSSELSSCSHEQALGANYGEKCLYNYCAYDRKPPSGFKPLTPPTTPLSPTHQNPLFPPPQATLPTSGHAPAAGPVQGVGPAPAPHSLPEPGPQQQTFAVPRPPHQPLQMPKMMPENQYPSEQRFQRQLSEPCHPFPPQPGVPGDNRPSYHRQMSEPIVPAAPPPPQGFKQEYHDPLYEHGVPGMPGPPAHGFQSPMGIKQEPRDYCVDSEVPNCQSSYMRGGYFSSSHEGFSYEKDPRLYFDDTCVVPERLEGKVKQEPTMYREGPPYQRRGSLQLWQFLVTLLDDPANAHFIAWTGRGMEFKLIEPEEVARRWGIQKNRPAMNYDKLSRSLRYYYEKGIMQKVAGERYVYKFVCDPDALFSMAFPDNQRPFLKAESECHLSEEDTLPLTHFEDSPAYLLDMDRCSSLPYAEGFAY

As for AATACG, the binding signal was 1.19 fold enrichment (6-mer frequency, TF over GST control) with FEV; 1.27 fold enrichment (6-mer frequency, TF over GST control) with ETV5; 1.26 fold enrichment (6-mer frequency, TF over GST control) with HSF1; 1.17 fold enrichment (6-mer frequency, TF over GST control) in the test with SPIC; 1.29 fold enrichment (6-mer frequency, TF over GST control) with ELF4; 1.02 fold enrichment (6-mer frequency, TF over GST control) in the test with ELK4. The binding signal was 1.19 fold enrichment (6-mer frequency, TF over GST control) with ETV2; 1.24 fold enrichment (6-mer frequency, TF over GST control) with ELF3; 1.36 fold enrichment (6-mer frequency, TF over GST control) with CRX; 1.28 fold enrichment (6-mer frequency, TF over GST control) with ETV1; 1.23 fold enrichment (6-mer frequency, TF over GST control) with ERF; 1.23 fold enrichment (6-mer frequency, TF over GST control) with ETV3L. In addition, the binding signal is 1.28 fold enrichment (6-mer frequency, TF over GST control) in the test with ETS2; 1.24 fold enrichment (6-mer frequency, TF over GST control) with SPDEF; 1.12 fold enrichment (6-mer frequency, TF over GST control) with ETV7; 1.27 fold enrichment (6-mer frequency, TF over GST control) with ELF5; 1.19 fold enrichment (6-mer frequency, TF over GST control) in the test with ETV3; 1.26 fold enrichment (6-mer frequency, TF over GST control) in the test with ETV6.
